# Reference: the supplement of paper PMC11738630
# Tested on: Salmonella enterica serovar Typhimurium 14028s
# Assay: approximate change in surviving CFU after surface colonization relative to water-only control (log10 CFU/mL change); higher = more surviving bacteria (less inhibition of surface colonization)
# Conditions: not stated (Biolog proprietary concentration), surface: plastic 96-well plate, 20-24 h at 25 °C
structure (smiles),measurement,setting,value
CC(=O)N[C@@H](CO)[C@@H](O)[C@H](O)[C@H](O)CO [N-Acetyl-D-Glucosaminitol],approximate change in surviving CFU (log10),"Biolog plate: PM2, Biolog well: D9",0.944
O=C(O)c1ccc(O)cc1 [4-Hydroxy Benzoic Acid],approximate change in surviving CFU (log10),"Biolog plate: PM2, Biolog well: E7",-0.58
CCCC(=O)C(=O)O [a-Keto-Valeric Acid],approximate change in surviving CFU (log10),"Biolog plate: PM2, Biolog well: E10",-0.966
O=C(O)CC(=O)O [Malonic Acid],approximate change in surviving CFU (log10),"Biolog plate: PM2, Biolog well: F2",0.0859
O=C(O)[C@@H]1C[C@@H](O)CN1 [Hydroxy-L-Proline],approximate change in surviving CFU (log10),"Biolog plate: PM2, Biolog well: G8",0.622
O=C(CO)CO [Dihydroxy Acetone],approximate change in surviving CFU (log10),"Biolog plate: PM2, Biolog well: H9",-4.4
N[C@@H](Cc1ccc(O)cc1)C(=O)O [L-Tyrosine],approximate change in surviving CFU (log10),"Biolog plate: PM3, Biolog well: C1",0.3
CC(=O)N[C@@H](CCC(=O)O)C(=O)O [N-Acetyl-L-Glutamic Acid],approximate change in surviving CFU (log10),"Biolog plate: PM3, Biolog well: D1",0.751
CN [Methylamine],approximate change in surviving CFU (log10),"Biolog plate: PM3, Biolog well: D5",-1.05
NCCCCN=C(N)N [Agmatine],approximate change in surviving CFU (log10),"Biolog plate: PM3, Biolog well: D12",-0.193
"CCC(N)C(=O)O (racemic) [D,L-a-Amino-N-Butyric Acid]",approximate change in surviving CFU (log10),"Biolog plate: PM3, Biolog well: G7",-0.644
C[C@H](N)C(=O)N[C@@H](Cc1cnc[nH]1)C(=O)O,approximate change in surviving CFU (log10),"Biolog plate: PM3, Biolog well: H5",-0.258
C[C@H](N)C(=O)N[C@H](C(=O)O)[C@@H](C)O,approximate change in surviving CFU (log10),"Biolog plate: PM3, Biolog well: H7",-0.0215
NCC(=O)N[C@@H](CCC(N)=O)C(=O)O,approximate change in surviving CFU (log10),"Biolog plate: PM3, Biolog well: H9",0.129
C[C@H](O)[C@@H](O)[C@@H](O)[C@H](O)C=O [L-Fucose],approximate change in surviving CFU (log10),"Biolog plate: PM1, Biolog well: B4",1.33
"O=P(O)(O)OC[C@H](O)CO (racemic) [D,L-a-Glycerol-Phosphate]",approximate change in surviving CFU (log10),"Biolog plate: PM1, Biolog well: B7",1.31
O[C@@H]1[C@H](O)[C@H](O)CO[C@H]1O [D-Ribose],approximate change in surviving CFU (log10),"Biolog plate: PM1, Biolog well: C4",0.172
OC[C@H]1O[C@H](OC[C@H]2OC(O)[C@H](O)[C@@H](O)[C@@H]2O)[C@H](O)[C@@H](O)[C@H]1O (stereo partly drawn) [D-Melibiose],approximate change in surviving CFU (log10),"Biolog plate: PM1, Biolog well: C11",1.82
